Compounds with a hit are over-represented: about 9.2% of the library has one in this group of screens.
FLuc modulator – firefly luciferase modulation, counter-screen for miR-21 project; P08659; purified FLuc, Km substrates, luminescence inhibition; Potency, µM (top dose mostly 57.5 µM), without a hit: at the highest dose activity change, negative = inhibition, most hits filed as inhibitors; actives 6.9% (n = 360,000);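 note: plate controls were vehicle for no effect and reference inhibitor for full effect; nearly all actives have a fitted effect of over 55% in size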
Target sequence (P08659 whole entry, looked up): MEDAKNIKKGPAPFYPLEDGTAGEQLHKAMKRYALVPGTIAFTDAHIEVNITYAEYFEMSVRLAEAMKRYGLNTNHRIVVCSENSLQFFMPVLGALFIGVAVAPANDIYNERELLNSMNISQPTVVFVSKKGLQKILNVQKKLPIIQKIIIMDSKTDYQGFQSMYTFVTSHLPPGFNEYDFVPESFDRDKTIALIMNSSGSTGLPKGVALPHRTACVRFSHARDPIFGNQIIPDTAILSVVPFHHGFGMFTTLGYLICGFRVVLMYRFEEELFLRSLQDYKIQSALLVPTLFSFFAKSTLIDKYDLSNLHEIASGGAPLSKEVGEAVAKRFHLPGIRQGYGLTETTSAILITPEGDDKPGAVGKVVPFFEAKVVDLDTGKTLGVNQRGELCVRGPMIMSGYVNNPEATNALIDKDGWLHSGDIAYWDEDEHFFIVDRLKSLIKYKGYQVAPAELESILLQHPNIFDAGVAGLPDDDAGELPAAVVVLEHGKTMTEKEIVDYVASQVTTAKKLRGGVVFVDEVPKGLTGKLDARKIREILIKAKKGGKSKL
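Purified P. pyralis luciferase (10nM final) with 10uM D-luciferin and 10uM ATP (Km levels) in 50mM Tris acetate pH 7.5, 10mM Mg acetate, 0.01% Tween-20, 0.05% BSA; qHTS 6-point titration, ~60 µM downward; luminescence read.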
Rab9 prom act – activators of Rab9 promoter | Huh7 Rab9 promoter-luciferase reporter, luminescence, 24 h | Potency, µM (doses to about 9.22 µM), for the others: at the highest dose activation, negative = inhibition, most hits filed as activators | AID 485297 | actives 2.8% (n = 320,000); note: % of control where 0% means no effect; nearly all actives have a fitted effect of over 60% in size
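Huh7 cells stably carrying a Rab9 promoter-luciferase reporter, 1500 cells per well in OP-MEM I with 10% FBS, treated with compound 24 hours at 37C. Luciferase activity read by luminescence after 10 minutes with Amplite reagent.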
ELG1 genotox – inducers of genotoxicity in HEK293T ELG1-luciferase cells | Potency, µM (highest dose often 46 µM), inactives show at the top dose activity change, positive = activation, most hits filed as activators | actives 1.3% (n = 330,000) | HEK293T ELG1-luciferase reporter, luminescence, 16 h | AID 504466; note: % of control where 0% means no effect; nearly all actives have a fitted effect of over 60% in size
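Genotoxicity was scored as increased ELG1-luciferase reporter signal, measured by ONE-Glo luminescence (30 min, room temperature). Compound or vehicle exposure of the HEK293T reporter cells lasted 16 hr at 37°C.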
NPC1 promoter act – activates the NPC1 promoter; Huh7 NPC1 promoter luciferase reporter, 24 h; Potency, µM (titrated, usually from 9.22 µM), without a hit: at the top dose activation, usual class: activators; actives 2.4% (n = 320,000); note: % of control where 0% means no effect; nearly all actives have a fitted effect of over 60% in size
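Compounds in DMSO were transferred onto Huh7 NPC1-luciferase reporter cells pre-incubated 2 h; after 24 h at 37 °C, Amplite reagent was dispensed and luminescence recorded 10 min later.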
SMN2 splice up – enhancers of SMN2 splice variant expression; HEK293 SMN2-luciferase splicing reporter, luminescence, 30-36 h; Potency, µM (series often up to 46.1 µM), for inactives: top-dose activity change, positive = activation, most hits filed as activators; actives 2.8% (n = 210,000); note: % of control where 0% means no effect; nearly all actives have a fitted effect of over 55% in size
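qHTS luciferase splicing reporter: luminescence rises when SMN2 exon 7 is included in transfected HEK293 cells. Compound exposure lasted 30-36 h at 37C, with 4.5 mM final sodium butyrate as control, followed by a ONE-Glo read.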
ELG1 DNA repair – blocks ELG1-dependent DNA repair in HEK293T cells. Potency, µM (highest dose often 46.1 µM), inactives show at the top dose activity change, negative = inhibition, most hits filed as inhibitors. AID 504467. actives 2.3% (n = 330,000). HEK293T ELG1-luciferase reporter, luminescence, 16 h; DNA damage induced by 5-fluorouridine; note: % is set by controls: 0 for no effect and ±100 for the full control effect; nearly all actives have a fitted effect of over 55% in size
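Step one: seed 2,000 cells per well. Step two: pin-transfer compound or DMSO alongside 5-fluorouridine. Step three: incubate 16 hr, 37 °C, 5% CO2. Step four: add ONE-Glo, wait 30 min, read luminescence.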
The depositor's hits bear a star; ? = inconclusive; · = no result shown; [ ] = dose if it differs, or a comment. Calls come from the whole dose curve; as a rule, active = well fitted curve in the direction sought with a large enough effect; inconclusive = small, poorly fitted or top-dose-only effect, or another doubt; inactive = no such curve, though single readings can be large; an effect the other way counts as inactive or inconclusive. Potency is the fitted concentration of half-maximal effect.

SMILES	FLuc modulator	Rab9 prom act	ELG1 genotox	NPC1 promoter act	SMN2 splice up	ELG1 DNA repair
COc1ccc(C(=O)Nc2ccc(C(=O)NCCc3ccccc3)cc2)cc1	-6%	-2%	6%	-3%	·	0%
O=C(O)Cc1ccc(NC(=O)c2ccc(Cl)c(Cl)c2)cc1	8.5µM*	-5%	12%	2%	12%	2%
COc1ccc2c(c1)S/C(=C\C(=O)c1ccncc1)N2C	6.7µM*	?	21µM*	?	2%	?
CC(=O)c1ccc(NC(=O)CSC2=Nc3ccccc3N=C(c3ccc(F)cc3)C2)cc1	-2%	·	·	·	·	·
O=C(O)CCCC(=O)Nc1ccc(OCc2nc3ccccc3s2)cc1	17µM*	18%	?	3%	-11%	?
Cc1c(C(=O)NCc2c(F)cc(F)cc2F)oc2ccc(S(=O)(=O)N3CCOCC3)cc12	-2%	2%	-17%	-4%	·	29µM*
O=C(NC(=O)N1CCN(c2ccccc2)CC1)c1ccc(Cl)cc1	27µM*	20%	?	1%	13µM*	?
CCN(C(=O)c1ccc(C(C)(C)C)cc1)c1nnc(Cn2nnc3ccccc32)s1	-1%	-24%	-9%	-28%	-59%	4.1µM*
O=C(CSc1nc(-c2ccccc2)ns1)NCC1CCCO1 (stereo not given)	?	28%	?	?	·	?
CCCc1cc(NCC2CCCO2)n2c(nc3ccccc32)c1C#N (stereo not given)	17µM*	-6%	-15%	-6%	-5%	23µM*
Oc1ccccc1-c1nc(NCc2ccco2)c2ccccc2n1	1%[2.3 µM]	1%	0%	0%	5%	-17%
CCOC(=O)c1ccc(NC(=O)c2noc3c2CCCC3)cc1	8.5µM*	·	·	·	·	·
COC(c1ccccc1)c1nnc(CCC(=O)NC2CCCCC2)o1 (stereo not given)	-16%	-3%	-1%	-2%	·	9%
COc1ccc(Cl)cc1NC(=O)Cn1c(=O)n2nc(-c3ccccc3)nc2c2ccccc21	0%	·	·	·	-11%	·
Cc1ccsc1C(=O)NCCC(c1ccccc1)c1ccccc1	-1%	-6%	0%	1%	-11%	-5%
Oc1ccc(Cl)cc1Nc1nc2ccccc2n2cnnc12	-1%	·	·	·	-2%	·
O=C(Nc1cccc(NC(=O)c2cccs2)c1)c1ccc(Br)o1	24µM*	4%	-1%	-1%	·	-24%
CC1CCN(C(=O)c2ccc3c(c2NCCO)C(=O)c2ccccc2C3=O)CC1	-19%	-5%	-14%	1%	24%	?
CCOC(=O)c1ccccc1NS(=O)(=O)c1c(-c2ccc(C)cc2)csc1C(=O)OC	0%	·	·	·	·	·
CC(C)c1nc2c(s1)CCc1onc(-c3cccc([N+](=O)[O-])c3)c1-2	2%	-1%	-1%	6%	·	2%
CCOC(=O)CSc1nnc(-c2ccccc2)o1	?	0%	2%	-2%	-7%	20%
O=C(Nc1ccccc1C(=O)Nc1ccccc1)c1ccco1	-2%	-1%	4%	-1%	·	16%
Cc1ccc(Cn2c(=O)n(Cc3ccco3)c(=O)c3oc4ccccc4c32)cc1	-2%	·	·	·	·	·
CC(Oc1ccc(Cl)cc1Cl)c1nc(-c2ccccn2)no1 (stereo not given)	15µM*	?	?	?	28%	?
COc1ccc2nc(NNC(=O)c3cc(=O)c4ccccc4o3)sc2c1	2.7µM*	20%	6%	16%	·	16%
Cc1c(C(=O)Nc2cccc(Cl)c2)oc2ccc(S(=O)(=O)N3CCC4(CC3)OCCO4)cc12	-4%	-6%	1%	-27%	-12%	9.2µM*
CCCCCCCCCCOC(=O)NC1CCS(=O)(=O)C1 (stereo not given)	-11%	0%	-8%	-4%	-29%	23µM*

Source: PubChem
